# Target: AMP-activated protein kinase, AMPK (Homo sapiens) (UniProt P54646+O43741+P54619+Q9UGJ0+Q9Y478+Q13131+Q9UGI9)
# Experiment: AMP-dependent Kinase enzyme assay. An in vitro enzyme assay that detects ADP turnover that is directly proportional to AMPK activity. This uses naive AMPK that is activated during the assay with MK-8722
# Assay type: functional
# Parameters: scale not given: direction of the effect not stated beside the values
# Conditions: 30 µM
row,Structure (SMILES),Percent Effect [%]
1,Cc1nn(CCO)c(C)c1CNC1CCC(C)(C)c2ccccc21 (stereo unspecified),-5.82
2,CSCC(=O)N1CCCC1c1noc(C2CC2)n1 (stereo unspecified),-6.47
3,Cc1cc(S(=O)(=O)Nc2cccc(-n3cccc3)c2)sc1C(=O)O,12.1
4,CNC(=O)[C@@H]1C[C@H]2CN(C(=O)c3ccco3)C[C@H]2N1C,-2.42
5,O=C(Cc1ccccn1)N1CCC2(CC1)CC(Oc1ccccn1)CO2 (stereo unspecified),4.11
6,CN(C)C(=O)[C@@H]1CCO[C@@H]2CCN(Cc3ccccc3)C[C@@H]21,-0.272
7,NC(=O)c1nc(COc2ccc3c(c2)OCO3)no1,10
8,CNC(=O)c1cnc(/C=C/c2ccc(OC)c(O)c2)s1,32.5
9,Cc1ccc([C@@H]2CN(S(=O)(=O)C(C)C)C[C@H]2N(C)C)cc1,-2.84
10,Cc1cc(C(=O)N2CCC3(CCCN(CC4CC4)C3=O)C2)c(C)n1C (stereo unspecified),-5.43
11,CCCN1CCC(NC(=O)c2ccc(F)cc2I)CC1,-6.61
12,COCCC(=O)N1CCC2(COCc3c(C)nc(NCC4CC4)nc32)C1 (stereo unspecified),11.3
13,CN(Cc1ccco1)[C@@H]1CN(Cc2ccco2)[C@@H]2CCCO[C@H]12,15.3
14,CC(C)c1n[nH]c(C(=O)Nc2ccncc2)c1Br,60
15,COc1ccc(-c2nc(CN3CC(n4nc(C)cc4C)C3)no2)cc1,0.251
16,CCC(C(=O)NCc1ccncc1)N(c1cccc(C)c1)S(C)(=O)=O (stereo unspecified),0.78
17,Cc1cc(C)n(C2CN(Cc3noc(-c4ccccc4)n3)C2)n1,3.83
18,CC(O)CNCc1ccc(OCc2ccc3c(c2)OCCO3)cc1 (stereo unspecified),0.644
19,Cc1cc(CNC(=O)N2CCN(c3ccccc3)CC2)no1,2.37
20,O=c1[nH]c2c(c(=O)n1C1CCCCC1)CCC2NCCc1ccccc1 (stereo unspecified),-8.89
21,O=C(c1ccc(C2CCCO2)s1)N1Cc2ccccc2C1 (stereo unspecified),-1.29

# Target: Sialic acid-binding Ig-like lectin 9 (Homo sapiens) (UniProt Q9Y336)
# Experiment: Hs-Siglec9 ALPHAscreen SOP 20170721
# Parameters: scale not given: direction of the effect not stated beside the values
# Conditions: 10 µM
# Sequence of Sialic acid-binding Ig-like lectin 9 (Homo sapiens) (Q9Y336 whole entry): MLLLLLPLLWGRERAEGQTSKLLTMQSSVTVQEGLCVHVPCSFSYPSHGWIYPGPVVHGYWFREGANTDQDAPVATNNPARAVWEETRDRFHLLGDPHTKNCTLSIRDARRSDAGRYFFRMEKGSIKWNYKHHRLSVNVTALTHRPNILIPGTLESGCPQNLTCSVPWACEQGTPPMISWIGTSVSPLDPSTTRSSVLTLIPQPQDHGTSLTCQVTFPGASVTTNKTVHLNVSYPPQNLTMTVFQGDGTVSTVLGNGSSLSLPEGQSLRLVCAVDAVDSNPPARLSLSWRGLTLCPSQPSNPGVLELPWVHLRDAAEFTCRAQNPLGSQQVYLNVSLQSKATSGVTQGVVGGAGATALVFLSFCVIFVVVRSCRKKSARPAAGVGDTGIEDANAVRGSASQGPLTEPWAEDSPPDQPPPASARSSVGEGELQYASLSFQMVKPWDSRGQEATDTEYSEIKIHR
row,Structure (SMILES),Percent Effect [%]
1,Cn1cc(CC2CCN(C(=O)NCc3cn4ccsc4n3)C2)cn1 (stereo unspecified),-0.407
2,COc1cc(C(=O)N(CCC#N)Cc2ccccn2)cc(OC)c1C,14.4
3,CN(Cc1cccnc1)C1CC2(CCN(c3ccccn3)CC2)C1,-6.68
4,Cc1cc(NC(=O)N2CCN(c3nc(C)c(C)s3)CC2)no1,-1.24
5,CN(C)CCCNC(=O)c1cc(Br)c2c(c1)OCCO2,10
6,O=C(Cn1nc2c(cc1=O)CCCC2)N[C@@H](C(=O)O)c1ccccc1,7.75
7,Cc1cnn(CC2CN(c3cnc4ccccc4n3)CCO2)c1 (stereo unspecified),14.7
8,CNC(=O)[C@H]1C[C@@H]2CN(C(=O)c3cscn3)C[C@@H]2N1S(C)(=O)=O,9.01
9,Cn1cc(CN2C[C@@H]3COC[C@]3(C(=O)NCc3ccccn3)C2)cn1,6.2
10,CCn1c(Nc2ccccc2OC)nc2c(C)nn(C)c2c1=O,-2.73
11,Cc1ccc(CNCc2nnc3n2CC(C(F)(F)F)CC3)cc1 (stereo unspecified),4.4
12,O=c1[nH]c2c(c(=O)n1C1CCCCC1)CCC2Nc1ccccc1 (stereo unspecified),-0.297
13,Cc1ccc(C)c(C(NC(=O)C2CC2)c2cccnc2)c1 (stereo unspecified),-7.55
14,Cc1cc(N2CCN(CC(=O)N(C)C)CC2)nc(-c2ccncc2)n1,-5.92
15,c1cc(OCc2ccc3c(c2)OCCO3)ccc1CNC1CC1,-13.3
16,CN(Cc1ccccn1)C1CC2(CCN(Cc3cccnc3)CC2)C1,-6.34
17,Cc1ccc(CNC(=O)N(Cc2ccccc2F)C2CC2)cn1,21.6
18,O=C(NC1CCC1)[C@@H]1CCO[C@@H]2CCN(CCc3ccccc3)C[C@H]21,-3.15
19,c1ccc2sc(N3CCOC(Cn4cccn4)C3)nc2c1 (stereo unspecified),25.1
20,Cc1nn(CCO)c(C)c1CNC1CCC(C)(C)c2ccccc21 (stereo unspecified),14.7

row,Structure (SMILES),Percent Effect [%]
1,CSCC(=O)N1CCCC1c1noc(C2CC2)n1 (stereo unspecified),12.3
2,Cc1cc(S(=O)(=O)Nc2cccc(-n3cccc3)c2)sc1C(=O)O,7.4
3,CNC(=O)[C@@H]1C[C@H]2CN(C(=O)c3ccco3)C[C@H]2N1C,4.75
4,O=C(Cc1ccccn1)N1CCC2(CC1)CC(Oc1ccccn1)CO2 (stereo unspecified),0.184
5,CN(C)C(=O)[C@@H]1CCO[C@@H]2CCN(Cc3ccccc3)C[C@@H]21,-1.07
6,NC(=O)c1nc(COc2ccc3c(c2)OCO3)no1,1.5
7,CNC(=O)c1cnc(/C=C/c2ccc(OC)c(O)c2)s1,-3.93
8,Cc1ccc([C@@H]2CN(S(=O)(=O)C(C)C)C[C@H]2N(C)C)cc1,23.9
9,Cc1cc(C(=O)N2CCC3(CCCN(CC4CC4)C3=O)C2)c(C)n1C (stereo unspecified),6.36
10,CCCN1CCC(NC(=O)c2ccc(F)cc2I)CC1,17.7
11,COCCC(=O)N1CCC2(COCc3c(C)nc(NCC4CC4)nc32)C1 (stereo unspecified),1.42
12,CN(Cc1ccco1)[C@@H]1CN(Cc2ccco2)[C@@H]2CCCO[C@H]12,-0.135
13,CC(C)c1n[nH]c(C(=O)Nc2ccncc2)c1Br,0.333
14,COc1ccc(-c2nc(CN3CC(n4nc(C)cc4C)C3)no2)cc1,-0.396
15,CCC(C(=O)NCc1ccncc1)N(c1cccc(C)c1)S(C)(=O)=O (stereo unspecified),9.85
16,Cc1cc(C)n(C2CN(Cc3noc(-c4ccccc4)n3)C2)n1,3.24
17,CC(O)CNCc1ccc(OCc2ccc3c(c2)OCCO3)cc1 (stereo unspecified),-9.17
18,Cc1cc(CNC(=O)N2CCN(c3ccccc3)CC2)no1,0.348
19,O=c1[nH]c2c(c(=O)n1C1CCCCC1)CCC2NCCc1ccccc1 (stereo unspecified),6.39
20,O=C(c1ccc(C2CCCO2)s1)N1Cc2ccccc2C1 (stereo unspecified),1.79
